Assays:
Settings in all cases: 72 h
HCC1937 [1] = assay: relative cell viability, compound alone, vs DMSO (fraction of DMSO control); higher = less growth inhibition
MDA-MB-231 [2] = assay: as above
HCC1937 [3] = assay: relative cell viability, compound + RSL3, vs DMSO (fraction of DMSO control); higher = less growth inhibition
MDA-MB-231 [4] = assay: as above
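Throughout, for relative cell viability, compound + RSL3, vs DMSO: breast cancer cell viability read out with the CCK-8 kit after co-treatment of each compound with the ferroptosis inducer RSL3.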
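Throughout, for relative cell viability, compound alone, vs DMSO: viability read out with the CCK-8 kit in 96-well plates, screening a set of 303 compounds acting on lipid metabolism targets.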

Row | Compound | relative cell viability (HCC1937 [1]) | relative cell viability (MDA-MB-231 [2]) | relative cell viability (HCC1937 [3]) | relative cell viability (MDA-MB-231 [4])
1 | O=C(O)c1ccnc(N2CC(O)(c3ccc(OCc4c(-c5c(Cl)cccc5Cl)noc4C4CC4)cc3Cl)C2)c1 [Cilofexor] | 0.661 | 0.885 | – | –
2 | CC(O)(CC(=O)O)CC(=O)O [Meglutol] | 0.748 | 0.891 | – | –
3 | Nc1ccc(O)c(C(=O)O)c1 [Mesalamine] | 1.17 | 0.914 | – | –
4 | O=C(Nc1ccccc1)N1CCN(c2nc(-c3ccccc3)ns2)CC1 + COC(=O)c1ccc([C@H]2c3[nH]c4ccccc4c3C[C@H](C(=O)OC)N2C(=O)CCl)cc1 [RSL3] | – | – | 0.281 | 0.406
5 | CC(C)(O)[C@@H]1Cc2cc3ccc(=O)oc3cc2O1 [marmesin] + COC(=O)c1ccc([C@H]2c3[nH]c4ccccc4c3C[C@H](C(=O)OC)N2C(=O)CCl)cc1 [RSL3] | – | – | 0.412 | 0.59
6 | O=C(O)c1cc2c(Cl)c(N3CCN(S(=O)(=O)c4c(Cl)cccc4Cl)CC3)ccc2o1 [Vonafexor] + COC(=O)c1ccc([C@H]2c3[nH]c4ccccc4c3C[C@H](C(=O)OC)N2C(=O)CCl)cc1 [RSL3] | – | – | 0.514 | 0.745
7 | O=C(O)CCn1c2c(c3ccccc31)C[C@H](NS(=O)(=O)c1ccc(F)cc1)CC2 [Ramatroban] | 0.711 | 0.841 | – | –
8 | CN1c2ccccc2C(=O)Nc2cnc(Nc3ccc(N4CCC(O)CC4)cc3)nc21 | 0.384 | 0.55 | – | –

Reference: the supplement of paper PMC9492666
